From PubChem BioAssay (NCI)
The panel holds about 79,000 compounds, 15% with a hit somewhere; the sample as a whole holds those more often. The source made the active and inactive calls. No stated cut-off is given here; in the data, active means growth inhibition above about 70%; inactive means the rest.

What was measured:
[1] = NCI Yeast Anticancer Drug Screen. Data for the rad52 strain (AID 147);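 further: 0% = growth of vehicle-treated control cultures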; conditions: S. cerevisiae rad52 mutant growth inhibition, stronger effect = higher value
In short: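 Read-out: growth inhibition versus vehicle-treated controls. Cells were a DNA repair-deficient yeast strain treated with compounds.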

[2] = NCI Yeast Anticancer Drug Screen. Data for the wt1 strain (AID 149);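 further: 0% = growth of vehicle-treated wt1 cultures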; conditions: S. cerevisiae wt1 strain (SPY 50644) growth inhibition, stronger effect = higher value
In short: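 wt1 strain grown with compound or vehicle; inhibition taken from the growth difference.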

[3] = NCI Yeast Anticancer Drug Screen. Data for the rad50EPP+ strain (AID 151);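 further: 0% = growth of vehicle-treated control cultures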; conditions: S. cerevisiae rad50 mutant strain, stronger effect = higher value
In short: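 Growth inhibition read against vehicle controls in rad50EPP+ yeast, a strain altered in DNA damage repair, after compound exposure.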

[4] = NCI Yeast Anticancer Drug Screen. Data for the mgt1 strain (AID 153); conditions: S. cerevisiae mgt1 mutant growth inhibition, stronger effect = higher value
In short: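 mgt1 yeast grown with test compound; read-out is growth inhibition versus vehicle-treated cultures.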

[5] = NCI Yeast Anticancer Drug Screen. Data for the rad50 strain (AID 155);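 further: 0% = growth of vehicle-only cultures of the same strain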; conditions: S. cerevisiae rad50 strain growth inhibition, stronger effect = higher value
In short: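 DNA repair mutant yeast, compound exposure, growth read-out; inhibition is taken relative to vehicle.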

[6] = NCI Yeast Anticancer Drug Screen. Data for the mec2-1 strain (AID 157); conditions: S. cerevisiae mec2-1 strain, stronger effect = higher value
In short: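 Yeast mec2-1 mutant treated with compound. Readout: growth inhibition vs vehicle controls.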

[7] = NCI Yeast Anticancer Drug Screen. Data for the rad14 strain (AID 159);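 further: 0% = growth of vehicle-treated control cultures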; conditions: S. cerevisiae rad14 strain growth inhibition, stronger effect = higher value
In short: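 DNA repair-defective yeast, compound-exposed; % growth inhibition derived by comparison with vehicle-treated controls.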

[8] = NCI Yeast Anticancer Drug Screen. Data for the sgs1 mgt1 strain (AID 161);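 further: 0% = growth of cultures given vehicle only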; conditions: S. cerevisiae sgs1 mgt1 strain, stronger effect = higher value
In short: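 Inhibition of yeast growth, normalised to vehicle-treated controls, is reported for a strain bearing genetic alterations in DNA damage repair.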

[9] = NCI Yeast Anticancer Drug Screen. Data for the cln2 rad14 strain (AID 165);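 further: 0% = growth equal to vehicle treated cultures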; conditions: S. cerevisiae cln2 rad14 strain, stronger effect = higher value
In short: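 cln2 rad14 yeast strain; compound exposure; growth inhibition read vs vehicle controls.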

[10] = NCI Yeast Anticancer Drug Screen. Data for the bub3 strain (AID 167); conditions: S. cerevisiae bub3 mutant strain, stronger effect = higher value
In short: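 In this screen, a yeast mutant lacking normal mitotic checkpoint function is challenged with compound. Relative growth versus vehicle gives the inhibition value.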

[11] = NCI Yeast Anticancer Drug Screen. Data for the mlh1 strain (AID 171);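 further: 0% = growth of vehicle-treated control cultures of the same strain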; conditions: S. cerevisiae mlh1 strain growth inhibition, stronger effect = higher value
In short: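 Read-out: growth inhibition versus vehicle controls. Strain: engineered yeast with a defined DNA repair or cell cycle defect, compound-treated.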

[12] = NCI Yeast Anticancer Drug Screen. Data for the sgs1 strain (AID 173);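 further: 0% = growth of vehicle-only control cultures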; conditions: S. cerevisiae sgs1 mutant, stronger effect = higher value
In short: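 Read-out: yeast growth inhibition relative to vehicle controls, following compound exposure of a strain with a defined DNA repair/cell cycle alteration.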

[13] = NCI Yeast Anticancer Drug Screen. Data for the mlh1 rad18 strain (AID 175); conditions: S. cerevisiae mlh1 rad18 strain growth inhibition, stronger effect = higher value
In short: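 Yeast w/ defined DNA-repair lesions; compound exposure; growth vs vehicle controls → % inhibition.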

[14] = NCI Yeast Anticancer Drug Screen. Data for the rad18 strain (AID 177); conditions: S. cerevisiae rad18 mutant growth inhibition, stronger effect = higher value
In short: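 Readout: growth inhibition vs vehicle controls. Cells: genetically altered yeast strain, DNA repair defect.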

[15] = at 5.0 µM (retest, dose inferred, filed as 0.5)
[16] = at 50.0 µM (retest, dose inferred, filed as 5.0)

Measured: growth inhibition

COc1cc2c(cc1O)[C@H](C)C(c1ccccc1OC)O2 (stereo partly drawn)
active: [1]; at 100.0 µM 96% | [2]; at 100.0 µM 96% | [4]; at 100.0 µM 97% | [5]; at 100.0 µM 96% | [6]; at 100.0 µM 95% | [7]; at 100.0 µM 96% | [10]; [16] 81% | [10]; at 100.0 µM 97% | [11]; at 100.0 µM 97% | [12]; at 100.0 µM 96% | [14]; at 100.0 µM 94%
inactive: [1]; at 1.2 µM -41% | [1]; at 3.7 µM -34% | [1]; at 11.0 µM -31% | [1]; at 33.0 µM -19% | [2]; at 1.2 µM -11% | [2]; at 3.7 µM -13% | [2]; at 11.0 µM -13% | [2]; at 33.0 µM -17% | [3]; at 1.2 µM -39% | [3]; at 3.7 µM -68% | [3]; at 11.0 µM -54% | [3]; at 33.0 µM -8% | [3]; at 100.0 µM 19% | [4]; at 1.2 µM 1% | [4]; at 3.7 µM 5% | [4]; at 11.0 µM -4% | [4]; at 33.0 µM 33% | [5]; at 1.2 µM -4% | [5]; at 3.7 µM -2% | [5]; [15] -13% | [5]; at 11.0 µM -8% | [5]; at 33.0 µM 4% | [5]; [16] 4% | [5]; at 50.0 µM 15.5% | [6]; at 1.2 µM -27% | [6]; at 3.7 µM -15% | [6]; [15] -44% | [6]; at 11.0 µM -20% | [6]; at 33.0 µM 6% | [6]; [16] 13% | [6]; at 50.0 µM 17.6% | [7]; at 1.2 µM -7% | [7]; at 3.7 µM -11% | [7]; at 11.0 µM -11% | [7]; at 33.0 µM 7% | [8]; [15] -16% | [8]; [16] 59% | [8]; at 50.0 µM 68% | [9]; [15] 26% | [9]; [16] 24% | [9]; at 50.0 µM 29.9% | [10]; at 1.2 µM 24% | [10]; at 3.7 µM 32% | [10]; [15] 20% | [10]; at 11.0 µM 22% | [10]; at 33.0 µM 55% | [10]; at 50.0 µM 62.4% | [11]; at 1.2 µM 17% | [11]; at 3.7 µM 24% | [11]; at 11.0 µM -2% | [11]; at 33.0 µM 47% | [12]; at 1.2 µM -10% | [12]; at 3.7 µM -17% | [12]; at 11.0 µM -12% | [12]; at 33.0 µM 10% | [13]; [15] 1% | [13]; [16] 22% | [13]; at 50.0 µM 19.6% | [14]; at 1.2 µM -9% | [14]; at 3.7 µM -22% | [14]; at 11.0 µM 11% | [14]; at 33.0 µM 20%
